Experimental data as given in PubChem BioAssay (EPA / NIEHS).
Activity calls are given as the source filed them. How the source made its calls: active means hit-call score of the fitted dose curve at least 0.9, where 1 is the maximum; inactive means score below 0.9.

How the values were obtained:
[1] = read-out: Vascular endothelial growth factor receptor 2 (Homo sapiens) (UniProt P35968); test: BSK_4H_VEGFRII: BioMAP Diversity Plus: 4H Assay for Vascular endothelial growth factor receptor 2 (VEGFR2) Biomarker Activity (AID 2283031); details: primary human endothelial cells (HUVEC); actives raise or lower the signal
Method in brief: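 Primary human umbilical vein endothelial cells (4H system), 24 h exposure; cell-surface VEGFR2 measured by ELISA. Bidirectional fitting versus DMSO; cytotoxicity checked in parallel by SRB total-protein staining.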

[2] = read-out: Human Leukocyte Antigen - DR isotype (HLADR), HLA-DRA (gene 3122); test: BSK_BE3C_HLADR: BioMAP Diversity Plus: BE3C Assay for Human Leukocyte Antigen - DR isotype (HLADR) Biomarker Activity (AID 2283032); details: primary human bronchial epithelial cells; actives raise or lower the signal
Method in brief: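 Human primary bronchial epithelial cells in the BE3C system were exposed to chemicals for 24 h, after which HLA-DR levels were quantified by ELISA. Activity was fitted bidirectionally, gain or loss of signal, against DMSO as negative control and baseline.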

[3] = read-out: Vascular cell adhesion molecule 1 (VCAM1), VCAM1 (gene 7412); test: BSK_4H_VCAM1: BioMAP Diversity Plus: 4H Assay for Vascular cell adhesion molecule 1 (VCAM1) Biomarker Activity (AID 2283033); details: primary human endothelial cells (HUVEC); actives raise or lower the signal;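 further: cell-surface VCAM-1 protein measured by ELISA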
Method in brief: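 Primary human umbilical vein endothelial cells were exposed to chemicals for 24 h, after which VCAM-1 was quantified by ELISA. Responses were fitted bidirectionally against DMSO as negative control and activity baseline.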

[4] = read-out: Interferon-gamma inducible Protein 10 (IP10), CXCL10 (gene 3627); test: BSK_BE3C_IP10: BioMAP Diversity Plus: BE3C Assay for Interferon-gamma inducible Protein 10 (IP10) Biomarker Activity (AID 2283034); details: primary human bronchial epithelial cells; actives raise or lower the signal
Method in brief: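 Human primary bronchial epithelial cells were exposed to chemicals for 24 hours, after which IP-10 levels were measured by ELISA. Data were fitted bidirectionally against DMSO, which served as the negative control and activity baseline.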

[5] = read-out: Monokine induced gamma interferon (MIG), CXCL9 (gene 4283); test: BSK_BE3C_MIG: BioMAP Diversity Plus: BE3C Assay for Monokine induced gamma interferon (MIG) Biomarker Activity (AID 2283035); details: primary human bronchial epithelial cells; actives raise or lower the signal;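 further: MIG protein measured by ELISA in BE3C cultures after 24 h of dosing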
Method in brief: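 ELISA read-out of MIG in human lung bronchial epithelial primary cultures, 24 h post-dosing. Bidirectional curve fit vs DMSO baseline.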

[6] = read-out: Transforming growth factor beta 1 (TGFb1), TGFB1 (gene 7040); test: BSK_BE3C_TGFb1: BioMAP Diversity Plus: BE3C Assay for Transforming growth factor beta 1 (TGFb1) Biomarker Activity (AID 2283036); details: primary human bronchial epithelial cells; actives raise or lower the signal
Method in brief: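 Human primary bronchial epithelial cells (BE3C system) were dosed with chemical and TGF-b1 levels measured by ELISA at 24 h. Activity was fitted bidirectionally relative to DMSO negative control as baseline.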

[7] = read-out: Plasminogen activator inhibitor-1 (PAI1), SERPINE1 (gene 5054); test: BSK_BE3C_PAI1: BioMAP Diversity Plus: BE3C Assay for Plasminogen activator inhibitor-1 (PAI1) Biomarker Activity (AID 2283037); details: primary human bronchial epithelial cells; actives raise or lower the signal
Method in brief: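 Human primary bronchial epithelial cells were exposed to chemical for 24 h, then PAI-1 was quantified by ELISA. Activity was fitted bidirectionally relative to the DMSO negative control baseline.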

[8] = read-out: urokinase plasminogen activator (uPA), PLAU (gene 5328); test: BSK_BE3C_uPA: BioMAP Diversity Plus: BE3C Assay for urokinase plasminogen activator (uPA) Biomarker Activity (AID 2283038); details: primary human bronchial epithelial cells; actives raise or lower the signal;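 further: uPA protein level quantified by ELISA in cell cultures; uPA read one day after compound addition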
Method in brief: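 Primary human bronchial epithelial cells, uPA measured by ELISA 24 h after dosing. Bidirectional change relative to DMSO; cytotoxicity checked in parallel cultures by sulforhodamine B total-protein staining.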

[9] = read-out: Urokinase-type plasminogen activator receptor (uPAR), PLAUR (gene 5329); test: BSK_BE3C_uPAR: BioMAP Diversity Plus: BE3C Assay for Urokinase-type plasminogen activator receptor (uPAR) Biomarker Activity (AID 2283039); details: primary human bronchial epithelial cells; actives raise or lower the signal;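 further: uPAR protein level measured by ELISA on the cells; cells exposed to compound for one day before measurement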
Method in brief: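 Primary human bronchial epithelial cells were dosed with chemical and harvested 24 h later; uPAR was quantified by ELISA. Activity was fitted bidirectionally against DMSO as negative control and baseline.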

[10] = read-out: Interleukin-6 (IL6), IL6 (gene 3569); test: BSK_CASM3C_IL6: BioMAP Diversity Plus: CASM3C Assay for Interleukin-6 (IL6) Biomarker Activity for (AID 2283040); details: primary human coronary artery smooth muscle cells; actives raise or lower the signal
[11] = read-out: Tissue plasminogen activator (tPA), PLAT (gene 5327); test: BSK_BE3C_tPA: BioMAP Diversity Plus: BE3C Assay for Tissue plasminogen activator (tPA) Biomarker Activity (AID 2283041); details: primary human bronchial epithelial cells; actives raise or lower the signal;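 further: tPA level quantified by ELISA one day after compound addition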
Method in brief: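 Human primary bronchial epithelial cells were dosed with chemical and tPA biomarker levels measured by ELISA 24 hours later. Activity was fitted bidirectionally against DMSO as negative control and baseline.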

[12] = read-out: Interleukin-8 (IL8), CXCL8 (gene 3576); test: BSK_CASM3C_IL8: BioMAP Diversity Plus: CASM3C Assay for Interleukin-8 (IL8) Biomarker Activity (AID 2283042); details: primary human coronary artery smooth muscle cells; actives raise or lower the signal;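 further: IL-8 protein level quantified by ELISA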
[13] = read-out: Human Leukocyte Antigen - DR isotype (HLADR), HLA-DRA (gene 3122); test: BSK_CASM3C_HLADR: BioMAP Diversity Plus: CASM3C Assay for Human Leukocyte Antigen - DR isotype (HLADR) Biomarker Activity (AID 2283043); details: primary human coronary artery smooth muscle cells; actives raise or lower the signal;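 further: cell-surface HLA-DR protein level quantified by ELISA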
[14] = read-out: Macrophage colony-stimulating factor (MCSF), CSF1 (gene 1435); test: BSK_CASM3C_MCSF: BioMAP Diversity Plus: CASM3C Assay for Macrophage colony-stimulating factor (MCSF) Biomarker Activity (AID 2283044); details: primary human coronary artery smooth muscle cells; actives raise or lower the signal;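 further: M-CSF protein amount quantified by ELISA after 24 h exposure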
[15] = read-out: Low-density lipoprotein receptor (LDLR), LDLR (gene 3949); test: BSK_CASM3C_LDLR: BioMAP Diversity Plus: CASM3C Assay for Low-density lipoprotein receptor (LDLR) Biomarker Activity (AID 2283045); details: primary human coronary artery smooth muscle cells; actives raise or lower the signal;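 further: LDLR protein level on the cell surface quantified by ELISA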
[16] = read-out: Monocyte Chemoattractant Protein-1 (MCP1), CCL2 (gene 6347); test: BSK_CASM3C_MCP1: BioMAP Diversity Plus: CASM3C Assay for Monocyte Chemoattractant Protein-1 (MCP1) Biomarker Activity (AID 2283046); details: primary human coronary artery smooth muscle cells; actives raise or lower the signal;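 further: MCP-1 level quantified by ELISA 24 h after dosing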
[17] = BSK_CASM3C_Proliferation: Cell Proliferation Assessment in the BioMAP Diversity Plus: CASM3C Assay (AID 2283047); details: primary human coronary artery smooth muscle cells;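 further: sulforhodamine B total protein stain as relative cell number at 560 nm; sub-confluent cells exposed 48 h before staining; fitted both ways against DMSO so gain or loss of cell number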
[18] = read-out: Monokine induced gamma interferon (MIG), CXCL9 (gene 4283); test: BSK_CASM3C_MIG: BioMAP Diversity Plus: CASM3C Assay for Monokine induced gamma interferon (MIG) Biomarker Activity (AID 2283048); details: primary human coronary artery smooth muscle cells; actives raise or lower the signal;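 further: MIG protein level measured by ELISA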
[19] = read-out: serum amyloid A (SAA), SAA1 (gene 6288); test: BSK_CASM3C_SAA: BioMAP Diversity Plus: CASM3C Assay for serum amyloid A (SAA) Biomarker Activity (AID 2283049); details: primary human coronary artery smooth muscle cells; actives raise or lower the signal;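 further: SAA protein level quantified by ELISA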
[20] = BSK_CASM3C_SRB: Viability Assessment in the BioMAP Diversity Plus: CASM3C Assay (AID 2283050); details: primary human coronary artery smooth muscle cells;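 further: total protein by SRB staining as cytotoxicity measure in parallel cultures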

Measured: outcome

N#CC(Br)(Br)C(N)=O
inactive: all assays above

C[N+](C)(C)CC1CO1 (stereo not given)
inactive: all assays above

Oc1ccccc1Cl
inactive: all assays above

O=C(Nc1ccccc1)c1ccccc1I
inactive: all assays above

Cn1cc(-c2ccccc2)c(=O)c(-c2cccc(C(F)(F)F)c2)c1
inactive: all assays above

CCCCC(CC)COC(=O)c1ccc(C(=O)OCC(CC)CCCC)c(C(=O)OCC(CC)CCCC)c1 (stereo not given)
inactive: all assays above
